Hit rate of the full screen: of about 48,000 compounds, about 13,000 (27%) showed an effect of 50% or more. This is one part of the list.
Test system: Wolbachia pipientis
Test: Anti-Wolbachia Cell-Based Screen
Format: functional
Set-up: scale not given: in the data most compounds retested in dose-response had high values
Details: 5 µM

Structure (SMILES)	Percent Effect
COC(=O)C1CCN(C(=O)c2ccc(N(C)S(C)(=O)=O)c(C)c2)CC1	-6.417%
COCCN1CCc2ncc(CNc3cc(N(C)C)ncn3)n2CC1	-5.126%
COc1cccc(-c2cc(C(=O)Nc3nc[nH]n3)[nH]n2)c1	131.8%
c1ccc(CCN2CCOC(Cn3cccn3)C2)nc1 (stereo not given)	5.708%
CCNC(=O)CN(CC)Cc1nc2c(F)cccc2n1CC	-0.387%
N#CCCN(Cc1cccnc1)C(=O)c1ccc(-n2cnnn2)cc1	12.89%
CC(C)NC(=O)N1CCc2ncnc(-c3ccncc3)c2CC1.O=C(O)C(F)(F)F	129.4%
c1ccn2c(C3CCCN(c4ncnc5c4CCNC5)C3)nnc2c1 (stereo not given)	-4.904%
c1ccc(CCN2CCN(c3ccc4nncn4n3)CC2)nc1	-2.088%
Cc1nc(C(=O)Nc2cc(N3CCNC3=O)ccc2Cl)cs1	-12.33%
CS(=O)(=O)N1CC[C@]2(O)CCN(CCCC(=O)c3ccccc3)C[C@@H]2C1	92.75%
Cc1cc(C)n(C2CN(CC(=O)N3CCOCC3)C2)n1	-1.985%
CNC(=O)[C@@H]1CN(C(=O)CCOC)C[C@H]1c1ccnc(N2CCCC2)n1.Cl	97.41%
CCC(CNC(=O)c1cc(CC(C)C)nn1C)N(C)CC (stereo not given)	-16.5%
c1cc(CN2CCCN(c3ccc4cc[nH]c4n3)CC2)ccn1	-27.97%
CCC(C)(C)n1nnnc1C(c1cccs1)N1CCCCC1 (stereo not given)	117.5%
NC(=O)NC(=O)CCN1CCC(C(=O)c2cc(F)ccc2F)CC1	-46.12%
O=C(Cn1ccc(=O)cc1)NCc1ccc2sccc2c1	-4.934%
CCc1nncn1CCNC(=O)Nc1ccc(OC)c(C)c1	-6.777%
O=C(Nc1cccc2c1CCCC2)C1CCCN1c1nccs1 (stereo not given)	15.72%
CCc1nccn1C1CCCN(C(=O)c2ccc3[nH]c(=O)[nH]c3c2)C1 (stereo not given)	0.4559%
Cc1noc(-c2ccc(N[C@H]3CCCCNC3=O)nc2)n1	-0.1994%
CCN(CCC(F)(F)F)S(=O)(=O)c1cccc(F)c1C#N	-15.21%
Cc1cccc(CN2CCN(Cc3ccccc3)CC(O)C2)n1 (stereo not given)	-8.122%
Cc1noc(C)c1-c1cncc(C2CCCN2Cc2ccncc2)n1 (stereo not given)	-4.931%
Cc1cnccc1CN1CC[C@@](C)(O)[C@H](Oc2ccccc2)C1	-3.171%
Cc1cccc(CN2C[C@@H]3OCCN(CC(=O)N(C)C)[C@@H]3C2)c1.O=C(O)C(F)(F)F	97.29%

Structure (SMILES)	Percent Effect
COCc1cc(N2C[C@@H](C)[C@](O)(C3CC3)C2)ncn1	-1.024%
Cc1ccnc(C2(C)CCCN2S(=O)(=O)c2cccnc2)n1 (stereo not given)	132.4%
COCCN1C(=O)[C@H]2CC[C@@H]1CN(c1nccc(C3CCCC3)n1)C2	-7.608%
CC(NS(=O)(=O)CCCC#N)c1cccc(-n2cccn2)c1 (stereo not given)	-70.87%
O=C(c1cncc(F)c1)N1CCC(c2ncc[nH]2)CC1	103.6%
Cc1cc(C)n(-c2ccc(C(=O)N3CCCC3c3cnn(C)c3)cc2)n1 (stereo not given)	-0.5529%
N#CCCN(C(=O)CN1CCCC1Cc1ccccc1)c1ccccc1 (stereo not given)	14.76%
CSCCc1n[nH]c2c1CN(S(=O)(=O)c1cn(C)c(C)n1)CC2	5.686%
C[C@@H]1CN(C(=O)Cc2ccsc2)C[C@]12CCN(CCN(C)C)C2=O	171.4%
CCC[C@H]1CN(S(=O)(=O)c2ccc(CC)s2)C[C@@H]1N	-3.149%
Cc1ccccc1-c1noc(CN2CC(n3cccn3)C2)n1	17.98%
Cc1cc(NC(=O)CCNC(C)(C)c2nc(C)c(C)s2)no1	-5.204%
CN1CCc2nc3cc(C(=O)NCc4cccs4)ccc3c(=O)n2CC1	76.54%
CN1CCN(Cc2cn3c(n2)CN(C2CCOCC2)CC3)CC1.O=C(O)C(F)(F)F.O=C(O)C(F)(F)F.O=C(O)C(F)(F)F	107%
c1cnn(CCN2CCOC(Cn3cncn3)C2)c1 (stereo not given)	-9.191%
Cc1nn(C)c(C)c1NC(=O)CN1CCN(c2nccs2)C(C)C1 (stereo not given)	107.6%
CC(C)CNc1nc(C(=O)/N=c2\[nH]nc(C(C)(C)C)s2)cs1	9.925%
Cc1noc(C2CCCN2C(=O)C2CCC2)n1 (stereo not given)	124.3%
O=C(O)C(F)(F)F.O=S(=O)(C1CC1)N1CCc2onc(COc3ccccn3)c2C1	-9.105%
Cn1cnc(S(=O)(=O)N2CC3(CCN(CC4CC4)C3)C2)c1.O=C(O)C(F)(F)F.O=C(O)C(F)(F)F	100.1%
CCCN1CCN(C(=O)c2cc3ccccc3cn2)[C@H]2CS(=O)(=O)C[C@H]21	0.5207%
CCc1c(C)nc(C)nc1N1C[C@@H](CN(C)C)[C@@H](CO)C1	-2.089%
COCCNC(=O)c1cc(C2CC2)nc2onc(C3CCNC3)c12 (stereo not given)	98.56%
C[C@@H]1CN(Cc2cccc(F)c2)C[C@]12CCN(Cc1cccnc1)C2=O.O=C(O)C(F)(F)F.O=C(O)C(F)(F)F	107.3441%
O=C(CC1CCCC1)N1C[C@H](Oc2cccnc2)[C@H]2OCCC[C@H]21.O=C(O)C(F)(F)F	105.6%
CCCN1CCCC2(CCN(S(=O)(=O)c3cc(C)nn3CC)C2)C1=O (stereo not given)	-15.13%
CC(C)NC(=O)N1CCN(c2ccc(Cl)nn2)C(=O)C1	110.8%

Structure (SMILES)	Percent Effect
Cc1cc(C(=O)NCc2ccccc2CN(C)Cc2ccco2)on1	21.5%
O=C(O)C(F)(F)F.O=C1[C@H]2CN(S(=O)(=O)C3CC3)C[C@H]2CN1Cc1cccnc1	124.6%
Cc1cnn(CC2CCCCN2Cc2cc(C)on2)c1 (stereo not given)	27.16%
COCC(=O)N1CCC(C(=O)N(C)C(C)c2ccon2)CC1 (stereo not given)	2.013%
COc1ccc(C(C)Nc2ncc(C(N)=O)cc2Cl)cc1OC (stereo not given)	2.755%
COc1ccc(C2CN(c3nc(C)cc(C)n3)CCN2C(C)=O)cc1 (stereo not given)	87.97%
COCc1cc(O)nc(C2CCCN(Cc3ccc(F)cc3)C2)n1 (stereo not given)	105.5%
CNC(=O)[C@@H](c1ccccc1F)N1CCC[C@H]1C(=O)NC1CC1.Cl	0.6767%
CCc1c(C)nn(CCNC(=O)c2cc(C3CC3)n[nH]2)c1C	1.187%
CS(=O)(=O)N1C[C@@H]2CC[C@H](C1)N(C(=O)CCn1cnc3ccccc31)C2	6.293%
CCC[C@@H]1CN(C(=O)c2conc2-c2ccccc2)C[C@H]1N(C)C	-6.905%
Cc1ccc(N2CCCC(N(C)Cc3noc(C4CC4)n3)C2)nn1 (stereo not given)	-34.27%
CC(CC#N)N(C)Cc1ccc(F)cc1C#N (stereo not given)	3.658%
Cc1ccccc1CC1(CO)CCCN(c2ncncc2C(C)C)C1 (stereo not given)	2.064%
O=C(CN1CCCCC1Cn1cccn1)NC1CCOCC1 (stereo not given)	-17.79%
CN1CCCN(c2cnn(Cc3ccncc3)c(=O)c2)CC1	-30.12%
COc1ccc(NC(=O)NCc2cccc(N(C)C)n2)c(Cl)c1	3.933%
CC(C)c1cc(NC(=O)CN2CCc3c(nc(C(C)C)n3C)C2)on1	6.487%
Cc1cnn(C2CN(Cc3noc(C)n3)C2)c1	14.64%
Cc1ccc(OCCN(C)Cc2cscn2)cc1	-7.225%
CCOCCOC(C)C(=O)Nc1ccc2c(ccn2CC)c1 (stereo not given)	-1.618%
CS(=O)(=O)N[C@@H]1CCN(Cc2cccnc2)[C@H]1Cc1ccccc1.O=C(O)C(F)(F)F.O=C(O)C(F)(F)F	1.711%
O=C(C1=CCCC1)N1CCC[C@]2(C[C@@H](OCc3ccncc3)CO2)C1.O=C(O)C(F)(F)F	-18.3%
Cc1ccc(C(=O)NS(=O)(=O)c2ccccc2C)c(=O)[nH]1	-8.925%
COCCn1nc(C(=O)N2CCN(C)CC2C)ccc1=O (stereo not given)	-13.53%
Cc1cnc(-c2nc(-c3cccc(CN4CCOCC4)c3)no2)cn1	4.673%
CSc1ncccc1C(=O)N1CCC2(CC1)OCCCC2O (stereo not given)	-4.189%

Structure (SMILES)	Percent Effect
CC(C)Oc1ccc(C(=O)N2CCCSCC2CN(C)C)cc1 (stereo not given)	112.1%
O=C(c1cnccn1)N1CCN(Cc2cccnc2)c2ncccc2C1	97.13%
Cc1cccc(CN2CC[C@@H]3O[C@@H](C(=O)N4CCN(C)CC4)C[C@@H]32)c1	93.61%
CC(NC(=O)NCc1cc(Br)cs1)c1ccccn1 (stereo not given)	100.4%
Cc1cnc(C(=O)N2CCCC(Cn3cc(C4CC4)nn3)C2)cn1 (stereo not given)	1.892%
CC1CN(C(=O)c2ccnc(OCCN(C)C)c2)c2ccccc21 (stereo not given)	5.142%
CC(O)C1CCN(Cc2cnc3c(-c4ccccc4)cnn3c2)CC1 (stereo not given)	2.9%
Cc1ccc(C(=O)NS(C)(=O)=O)cc1S(C)(=O)=O	-7.611%
Cc1cc(C(=O)NCCC(C)C)ccc1NS(C)(=O)=O	2.329%
NC(=O)Cn1nc(-c2ccccc2F)ccc1=O	144.8%
Cc1nn(C)c(C)c1S(=O)(=O)N(C)Cc1nn(C)c(Cl)c1Cl	-26.42%
CCn1ncc2c1C(COC)CN(Cc1cccnc1)C2.O=C(O)C(F)(F)F.O=C(O)C(F)(F)F.O=C(O)C(F)(F)F (stereo not given)	103%
Cc1ccc(S(=O)(=O)NCCCN2CCC(O)CC2)c(F)c1	10.81%
CCC(CC)(CC(=O)OC)NC(=O)Nc1nnc(-c2ccccn2)s1	-2.114%
Cc1nn(CC(=O)N2CCN(Cc3cnn(C)c3C)CC2)cc1Br	123%
CN(C)c1cc2c(nn1)CCN(C(=O)c1cc3c(s1)CCC3)C2	9.509%
CN1N=C(C(=O)NCc2ccc3c(c2)CCCN3C)CCC1=O	13.95%
Cc1ccc(CCNC(=O)NC2CCN(CC(F)(F)F)C2=O)cn1 (stereo not given)	-2.04%
Nc1cccc(-c2cccc3ccnn23)n1	9.414%
Cc1cnn(CCNCc2ccc(OCC(N)=O)cc2)c1	-9.498%
c1ccc(OCCSC2=NCCN2)cc1	-0.348%
CC(C)c1noc(CCNC(=O)NCC2Cc3ccccc3O2)n1 (stereo not given)	104.8%
Cc1cc(C)nc(N2CCc3ccc(OC(F)F)cc3C2)n1	7.415%
N#Cc1nccnc1N1CCC(C(O)c2cccs2)CC1 (stereo not given)	6.256%

Source: ChEMBL document CHEMBL3988442, “University of Dundee, Small-Polar-MMV Screening Library” (2021)
